# According to paper PMC7862700, “An all-to-all approach to the identification of sequence-specific readers for epigenetic DNA modifications on cytosine”:
# What was measured:
# Experiment in all cases: DAPPL (digital affinity profiling via proximity ligation, sequencing); 10 mM Tris-HCl pH 7.5, 50 mM NaCl, 1 mM DTT, 4% glycerol, room temperature, 30 min; GST-TFs on glutathione beads, 16-mer random dsDNA library, 0.1% formaldehyde crosslink after washing; high values mean tight binding
# FLI1 = target: T1, FLI1 (Homo sapiens, UniProt Q01543 1-452); settings: protein: recombinant; tags: N-terminal GST; dsDNA, one strand shown
# T1 sequence: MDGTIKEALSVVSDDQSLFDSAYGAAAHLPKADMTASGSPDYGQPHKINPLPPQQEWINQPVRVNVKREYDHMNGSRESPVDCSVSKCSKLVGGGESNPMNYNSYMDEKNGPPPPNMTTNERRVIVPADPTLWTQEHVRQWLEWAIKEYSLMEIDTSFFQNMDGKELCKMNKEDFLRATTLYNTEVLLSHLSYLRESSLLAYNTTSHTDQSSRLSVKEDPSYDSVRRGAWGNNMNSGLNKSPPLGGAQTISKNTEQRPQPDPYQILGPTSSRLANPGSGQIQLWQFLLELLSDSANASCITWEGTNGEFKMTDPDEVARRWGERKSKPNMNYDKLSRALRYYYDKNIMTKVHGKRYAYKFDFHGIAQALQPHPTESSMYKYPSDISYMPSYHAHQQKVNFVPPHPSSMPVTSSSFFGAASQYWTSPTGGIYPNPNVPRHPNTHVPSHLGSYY
# Procedure, shortened: (§1)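 The binding signal reported is, for every hexamer, its read frequency for a factor over its read frequency for the tag-only sample. Reads came from pools of yeast-expressed, GST-fused human transcription factors on glutathione beads, barcoded with DNA and mixed with that sample, which were incubated with 200 nmole of a random double-stranded 16-mer DNA library in Tris/NaCl/DTT/glycerol buffer at room temperature for 30 min. After washing, the pools were crosslinked with 0.1% formaldehyde, proximity-ligated with BsaI/T4 ligase for 1 h at 37 °C, PCR-amplified and sequenced on an Illumina NextSeq500.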
# ELK1 = target: T2, ELK1 (Homo sapiens, UniProt P19419 1-428); settings: protein: recombinant; tags: N-terminal GST; dsDNA, one strand shown
# T2 sequence: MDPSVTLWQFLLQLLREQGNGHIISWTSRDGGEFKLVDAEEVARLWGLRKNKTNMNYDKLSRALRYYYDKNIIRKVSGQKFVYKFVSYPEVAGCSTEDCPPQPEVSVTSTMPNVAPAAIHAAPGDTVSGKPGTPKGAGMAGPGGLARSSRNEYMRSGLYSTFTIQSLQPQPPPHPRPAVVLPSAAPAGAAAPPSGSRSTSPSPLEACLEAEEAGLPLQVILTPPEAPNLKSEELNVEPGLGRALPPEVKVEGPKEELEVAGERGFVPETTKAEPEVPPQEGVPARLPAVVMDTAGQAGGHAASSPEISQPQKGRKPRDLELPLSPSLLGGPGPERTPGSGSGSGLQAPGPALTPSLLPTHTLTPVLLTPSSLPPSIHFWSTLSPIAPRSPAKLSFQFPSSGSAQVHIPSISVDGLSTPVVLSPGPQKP
# Procedure, shortened: as §1
# GABPA = target: T3, GABPA (Homo sapiens, UniProt Q06546 1-454); settings: protein: recombinant; tags: N-terminal GST; dsDNA, one strand shown
# T3 sequence: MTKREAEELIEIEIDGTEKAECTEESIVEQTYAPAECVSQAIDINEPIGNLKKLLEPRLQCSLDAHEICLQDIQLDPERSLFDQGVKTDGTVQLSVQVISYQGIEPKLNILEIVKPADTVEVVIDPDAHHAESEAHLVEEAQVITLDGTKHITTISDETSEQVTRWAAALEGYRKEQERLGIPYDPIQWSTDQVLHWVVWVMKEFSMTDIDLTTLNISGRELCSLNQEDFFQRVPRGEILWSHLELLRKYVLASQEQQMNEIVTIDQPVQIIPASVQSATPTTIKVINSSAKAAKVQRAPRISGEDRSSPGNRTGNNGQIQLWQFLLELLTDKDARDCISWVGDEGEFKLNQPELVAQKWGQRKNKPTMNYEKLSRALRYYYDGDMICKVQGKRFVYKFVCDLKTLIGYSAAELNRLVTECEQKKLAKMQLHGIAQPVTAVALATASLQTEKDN
# Procedure, shortened: as §1
# ERG = target: T4, ERG (Homo sapiens, UniProt P11308 1-479); settings: protein: recombinant; tags: N-terminal GST; dsDNA, one strand shown
# T4 sequence: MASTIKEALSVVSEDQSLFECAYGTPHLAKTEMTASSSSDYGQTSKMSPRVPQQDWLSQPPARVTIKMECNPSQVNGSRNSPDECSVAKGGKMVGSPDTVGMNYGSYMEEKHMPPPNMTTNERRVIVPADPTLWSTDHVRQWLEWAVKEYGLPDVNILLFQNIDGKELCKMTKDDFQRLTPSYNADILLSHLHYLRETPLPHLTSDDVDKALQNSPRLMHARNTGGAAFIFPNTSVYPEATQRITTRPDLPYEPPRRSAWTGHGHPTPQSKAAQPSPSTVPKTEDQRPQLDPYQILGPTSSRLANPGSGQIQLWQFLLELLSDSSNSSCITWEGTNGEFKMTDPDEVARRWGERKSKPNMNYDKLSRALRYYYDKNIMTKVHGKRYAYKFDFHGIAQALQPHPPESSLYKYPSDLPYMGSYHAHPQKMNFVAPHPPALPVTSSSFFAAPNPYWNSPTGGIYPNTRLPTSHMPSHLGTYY
# Procedure, shortened: as §1
# ELF1 = ELF1 (Homo sapiens, UniProt P32519 1-619); settings: protein: recombinant; tags: N-terminal GST; dsDNA, one strand shown
# ELF1, sequence (P32519 whole entry): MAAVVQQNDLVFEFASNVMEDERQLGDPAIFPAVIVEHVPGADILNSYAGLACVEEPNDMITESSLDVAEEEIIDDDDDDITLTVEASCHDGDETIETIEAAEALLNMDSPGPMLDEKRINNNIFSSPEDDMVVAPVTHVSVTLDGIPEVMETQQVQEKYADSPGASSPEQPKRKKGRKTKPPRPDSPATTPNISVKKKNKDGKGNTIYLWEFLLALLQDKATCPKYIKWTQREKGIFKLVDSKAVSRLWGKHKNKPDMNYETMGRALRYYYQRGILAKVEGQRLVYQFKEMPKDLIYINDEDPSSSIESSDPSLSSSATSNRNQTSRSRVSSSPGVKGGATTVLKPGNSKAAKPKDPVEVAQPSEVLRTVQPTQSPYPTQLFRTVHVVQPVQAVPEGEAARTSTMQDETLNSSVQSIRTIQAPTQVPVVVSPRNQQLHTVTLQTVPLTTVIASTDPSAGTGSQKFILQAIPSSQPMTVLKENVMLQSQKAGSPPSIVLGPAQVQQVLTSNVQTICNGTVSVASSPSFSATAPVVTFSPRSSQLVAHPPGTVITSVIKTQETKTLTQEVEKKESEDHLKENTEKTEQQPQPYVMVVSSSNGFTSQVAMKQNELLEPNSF
# Procedure, shortened: as §1
# EHF = target: T5, EHF (Homo sapiens, UniProt Q9NZC4 1-300); settings: protein: recombinant; tags: N-terminal GST; dsDNA, one strand shown
# T5 sequence: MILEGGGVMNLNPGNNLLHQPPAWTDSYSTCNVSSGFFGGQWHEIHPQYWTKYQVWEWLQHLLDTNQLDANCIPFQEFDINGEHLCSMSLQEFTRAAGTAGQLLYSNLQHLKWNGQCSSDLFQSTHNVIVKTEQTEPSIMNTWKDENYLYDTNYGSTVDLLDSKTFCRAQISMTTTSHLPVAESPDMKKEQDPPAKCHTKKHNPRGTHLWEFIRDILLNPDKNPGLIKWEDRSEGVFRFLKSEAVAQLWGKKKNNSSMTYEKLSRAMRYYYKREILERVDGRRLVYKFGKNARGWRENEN
# Procedure, shortened: as §1
# SPI1 = SPI1 (Homo sapiens, UniProt P17947 1-270); settings: protein: recombinant; tags: N-terminal GST; dsDNA, one strand shown
# Procedure, shortened: as §1
# SPIB = SPIB (Homo sapiens, UniProt Q01892 1-262); settings: protein: recombinant; tags: N-terminal GST; dsDNA, one strand shown
# SPIB, sequence (Q01892 whole entry): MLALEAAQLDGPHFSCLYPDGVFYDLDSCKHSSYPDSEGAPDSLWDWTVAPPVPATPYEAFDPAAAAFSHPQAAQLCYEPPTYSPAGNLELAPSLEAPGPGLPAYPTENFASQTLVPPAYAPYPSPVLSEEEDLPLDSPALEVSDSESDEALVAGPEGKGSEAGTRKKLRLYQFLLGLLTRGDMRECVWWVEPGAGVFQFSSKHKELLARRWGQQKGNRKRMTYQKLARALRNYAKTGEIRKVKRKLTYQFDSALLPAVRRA
# Procedure, shortened: as §1
# ELK3 = target: T6, ELK3 (Homo sapiens, UniProt P41970 1-407); settings: protein: recombinant; tags: N-terminal GST; dsDNA, one strand shown
# T6 sequence: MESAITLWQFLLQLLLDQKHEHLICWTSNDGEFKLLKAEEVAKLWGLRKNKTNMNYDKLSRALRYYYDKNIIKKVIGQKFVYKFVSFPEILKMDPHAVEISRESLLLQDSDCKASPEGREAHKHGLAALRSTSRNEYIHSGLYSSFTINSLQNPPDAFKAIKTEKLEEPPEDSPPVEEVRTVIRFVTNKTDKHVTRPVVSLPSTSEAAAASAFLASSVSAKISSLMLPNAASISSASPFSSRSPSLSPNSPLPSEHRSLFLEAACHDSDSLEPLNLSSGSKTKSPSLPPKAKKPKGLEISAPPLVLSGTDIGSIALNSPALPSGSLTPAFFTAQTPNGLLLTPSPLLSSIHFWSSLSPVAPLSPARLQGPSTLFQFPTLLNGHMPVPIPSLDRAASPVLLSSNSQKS
# Procedure, shortened: as §1
# FEV = target: T7, FEV (Homo sapiens, UniProt Q99581 1-238); settings: protein: recombinant; tags: N-terminal GST; dsDNA, one strand shown
# T7 sequence: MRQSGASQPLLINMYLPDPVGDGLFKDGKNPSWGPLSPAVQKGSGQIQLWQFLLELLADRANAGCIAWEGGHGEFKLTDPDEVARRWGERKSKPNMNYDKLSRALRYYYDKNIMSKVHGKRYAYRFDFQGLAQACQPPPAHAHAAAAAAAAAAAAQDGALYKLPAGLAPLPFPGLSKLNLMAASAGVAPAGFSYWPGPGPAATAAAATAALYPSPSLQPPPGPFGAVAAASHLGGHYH
# Procedure, shortened: as §1
# ETV5 = ETV5 (Homo sapiens, UniProt P41161 1-510); settings: protein: recombinant; tags: N-terminal GST; dsDNA, one strand shown
# ETV5, sequence (P41161 whole entry): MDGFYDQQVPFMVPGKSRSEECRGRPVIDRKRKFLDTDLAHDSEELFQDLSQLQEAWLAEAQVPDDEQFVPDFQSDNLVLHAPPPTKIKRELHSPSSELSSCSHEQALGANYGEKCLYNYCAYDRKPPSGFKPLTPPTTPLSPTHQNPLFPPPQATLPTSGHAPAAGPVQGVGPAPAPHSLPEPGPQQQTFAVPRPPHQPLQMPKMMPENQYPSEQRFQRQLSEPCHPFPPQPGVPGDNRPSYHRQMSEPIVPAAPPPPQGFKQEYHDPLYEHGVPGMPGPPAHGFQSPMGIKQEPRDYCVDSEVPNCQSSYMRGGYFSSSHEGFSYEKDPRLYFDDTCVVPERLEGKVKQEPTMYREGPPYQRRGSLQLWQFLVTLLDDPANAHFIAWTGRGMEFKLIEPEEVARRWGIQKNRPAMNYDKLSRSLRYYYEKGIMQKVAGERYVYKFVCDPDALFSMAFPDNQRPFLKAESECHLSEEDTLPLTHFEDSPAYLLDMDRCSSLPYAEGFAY
# Procedure, shortened: as §1
# HSF1 = HSF1 (Homo sapiens, UniProt Q00613 1-529); settings: protein: recombinant; tags: N-terminal GST; chain copies: 3; dsDNA, one strand shown
# HSF1, sequence (Q00613 whole entry): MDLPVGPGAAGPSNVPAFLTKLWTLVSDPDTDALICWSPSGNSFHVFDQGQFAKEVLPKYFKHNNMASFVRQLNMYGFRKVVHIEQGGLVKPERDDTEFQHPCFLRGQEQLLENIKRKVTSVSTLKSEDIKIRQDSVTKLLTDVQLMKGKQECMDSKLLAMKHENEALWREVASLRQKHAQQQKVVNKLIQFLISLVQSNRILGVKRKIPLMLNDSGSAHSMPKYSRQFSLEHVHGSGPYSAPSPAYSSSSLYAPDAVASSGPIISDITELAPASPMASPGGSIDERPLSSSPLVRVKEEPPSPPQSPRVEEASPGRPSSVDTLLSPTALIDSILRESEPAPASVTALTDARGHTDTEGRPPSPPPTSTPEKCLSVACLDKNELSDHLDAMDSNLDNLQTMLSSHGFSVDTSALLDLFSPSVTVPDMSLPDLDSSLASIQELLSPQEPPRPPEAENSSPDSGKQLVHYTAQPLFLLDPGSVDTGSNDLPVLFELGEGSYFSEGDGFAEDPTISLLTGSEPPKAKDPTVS
# Procedure, shortened: as §1
# SPIC = target: T8, SPIC (Homo sapiens, UniProt Q8N5J4 1-248); settings: protein: recombinant; tags: N-terminal GST; dsDNA, one strand shown
# T8 sequence: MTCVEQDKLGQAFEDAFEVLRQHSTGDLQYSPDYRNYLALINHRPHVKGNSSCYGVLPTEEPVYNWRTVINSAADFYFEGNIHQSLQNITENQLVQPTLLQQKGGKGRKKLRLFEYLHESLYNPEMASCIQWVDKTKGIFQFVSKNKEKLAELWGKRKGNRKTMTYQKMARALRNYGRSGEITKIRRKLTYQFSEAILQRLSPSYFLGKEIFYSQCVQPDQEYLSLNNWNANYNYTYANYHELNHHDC
# Procedure, shortened: as §1
# ELF4 = ELF4 (Homo sapiens, UniProt Q99607 1-663); settings: protein: recombinant; tags: N-terminal GST; dsDNA, one strand shown
# ELF4, sequence (Q99607 whole entry): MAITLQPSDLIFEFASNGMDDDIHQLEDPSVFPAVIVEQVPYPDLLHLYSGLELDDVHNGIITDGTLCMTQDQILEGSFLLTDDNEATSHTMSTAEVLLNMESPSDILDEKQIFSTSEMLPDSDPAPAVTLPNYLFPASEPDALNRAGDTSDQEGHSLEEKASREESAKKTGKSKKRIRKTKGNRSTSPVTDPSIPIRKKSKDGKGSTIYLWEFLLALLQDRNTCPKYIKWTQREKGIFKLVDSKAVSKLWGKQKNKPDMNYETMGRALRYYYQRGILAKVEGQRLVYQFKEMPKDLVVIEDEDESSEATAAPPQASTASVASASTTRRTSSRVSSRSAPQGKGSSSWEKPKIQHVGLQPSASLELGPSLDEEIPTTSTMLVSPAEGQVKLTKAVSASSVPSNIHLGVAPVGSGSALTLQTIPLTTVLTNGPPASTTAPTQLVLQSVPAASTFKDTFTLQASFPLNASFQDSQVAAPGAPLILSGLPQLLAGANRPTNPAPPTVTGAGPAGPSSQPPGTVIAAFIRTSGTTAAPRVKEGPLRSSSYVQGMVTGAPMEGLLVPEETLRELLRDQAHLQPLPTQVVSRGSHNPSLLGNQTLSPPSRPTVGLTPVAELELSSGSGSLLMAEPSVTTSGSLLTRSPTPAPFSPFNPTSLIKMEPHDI
# Procedure, shortened: as §1
# ELK4 = target: T9, ELK4 (Homo sapiens, UniProt P28324-2 1-405); settings: protein: recombinant; tags: N-terminal GST; dsDNA, one strand shown
# T9 sequence: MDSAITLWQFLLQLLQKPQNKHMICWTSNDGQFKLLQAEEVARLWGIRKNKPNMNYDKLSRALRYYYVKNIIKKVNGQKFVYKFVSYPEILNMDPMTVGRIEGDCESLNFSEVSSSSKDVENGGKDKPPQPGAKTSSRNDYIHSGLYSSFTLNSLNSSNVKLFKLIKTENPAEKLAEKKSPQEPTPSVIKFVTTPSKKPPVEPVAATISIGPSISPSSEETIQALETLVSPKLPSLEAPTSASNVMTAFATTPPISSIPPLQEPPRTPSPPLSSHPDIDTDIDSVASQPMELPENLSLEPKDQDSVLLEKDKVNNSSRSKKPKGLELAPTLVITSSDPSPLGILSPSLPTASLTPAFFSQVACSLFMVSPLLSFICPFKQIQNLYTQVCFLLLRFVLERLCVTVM
# Procedure, shortened: as §1
# ETV2 = target: T10, ETV2 (Homo sapiens, UniProt O00321 1-342); settings: protein: recombinant; tags: N-terminal GST; dsDNA, one strand shown
# T10 sequence: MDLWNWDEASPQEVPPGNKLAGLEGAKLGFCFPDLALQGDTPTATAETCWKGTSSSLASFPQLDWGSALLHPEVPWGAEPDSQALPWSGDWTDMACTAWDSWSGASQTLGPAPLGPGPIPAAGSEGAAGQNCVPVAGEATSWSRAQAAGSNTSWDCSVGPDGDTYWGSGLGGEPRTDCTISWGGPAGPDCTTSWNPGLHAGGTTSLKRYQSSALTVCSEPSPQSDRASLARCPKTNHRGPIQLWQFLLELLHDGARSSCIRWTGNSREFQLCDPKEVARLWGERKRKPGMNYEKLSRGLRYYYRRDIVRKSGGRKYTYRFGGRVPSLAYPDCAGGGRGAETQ
# Procedure, shortened: as §1
# ELF3 = target: T11, ELF3 (Homo sapiens, UniProt P78545 1-371); settings: protein: recombinant; tags: N-terminal GST; dsDNA, one strand shown
# T11 sequence: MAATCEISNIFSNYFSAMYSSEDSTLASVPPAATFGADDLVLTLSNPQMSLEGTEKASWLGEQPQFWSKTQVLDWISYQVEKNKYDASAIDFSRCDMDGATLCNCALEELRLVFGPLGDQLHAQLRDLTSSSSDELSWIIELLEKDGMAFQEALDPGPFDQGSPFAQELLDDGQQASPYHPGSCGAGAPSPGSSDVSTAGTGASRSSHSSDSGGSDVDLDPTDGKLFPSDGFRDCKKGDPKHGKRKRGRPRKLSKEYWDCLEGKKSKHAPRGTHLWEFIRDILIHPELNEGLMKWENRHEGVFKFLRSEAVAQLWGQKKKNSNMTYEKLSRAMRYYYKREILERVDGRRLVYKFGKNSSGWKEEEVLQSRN
# Procedure, shortened: as §1
# CRX = CRX (Homo sapiens, UniProt O43186 1-299); settings: protein: recombinant; tags: N-terminal GST; dsDNA, one strand shown
# CRX, sequence (O43186 whole entry): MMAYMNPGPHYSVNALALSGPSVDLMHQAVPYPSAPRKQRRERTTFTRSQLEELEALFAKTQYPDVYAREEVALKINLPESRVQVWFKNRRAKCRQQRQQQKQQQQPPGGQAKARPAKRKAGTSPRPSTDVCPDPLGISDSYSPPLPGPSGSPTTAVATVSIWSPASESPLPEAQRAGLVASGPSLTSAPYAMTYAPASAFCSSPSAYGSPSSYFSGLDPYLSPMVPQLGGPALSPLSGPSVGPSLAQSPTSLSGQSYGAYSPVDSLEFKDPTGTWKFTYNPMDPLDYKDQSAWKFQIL
# Procedure, shortened: as §1
# ETV1 = ETV1 (Homo sapiens, UniProt P50549 1-477); settings: protein: recombinant; tags: N-terminal GST; dsDNA, one strand shown
# ETV1, sequence (P50549 whole entry): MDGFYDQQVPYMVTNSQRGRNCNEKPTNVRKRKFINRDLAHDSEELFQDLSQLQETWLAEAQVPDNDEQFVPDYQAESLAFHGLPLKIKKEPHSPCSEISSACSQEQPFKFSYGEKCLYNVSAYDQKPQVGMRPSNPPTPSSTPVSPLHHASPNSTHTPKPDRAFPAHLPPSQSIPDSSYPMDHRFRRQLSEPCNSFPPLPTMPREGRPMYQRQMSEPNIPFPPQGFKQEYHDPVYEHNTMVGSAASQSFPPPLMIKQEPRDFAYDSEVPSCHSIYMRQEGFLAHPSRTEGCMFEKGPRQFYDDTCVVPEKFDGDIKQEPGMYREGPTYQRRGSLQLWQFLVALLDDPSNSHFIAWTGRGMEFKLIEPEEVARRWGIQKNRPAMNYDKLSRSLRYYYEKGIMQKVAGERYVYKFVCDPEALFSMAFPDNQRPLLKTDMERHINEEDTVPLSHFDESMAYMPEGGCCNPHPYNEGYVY
# Procedure, shortened: as §1
sequence,measurement,setting,value
TACTAA,binding signal,FLI1,"1.2 fold enrichment (6-mer frequency, TF over GST control)"
same,binding signal,ELK1,"1.23 fold enrichment (6-mer frequency, TF over GST control)"
same,binding signal,GABPA,"1.36 fold enrichment (6-mer frequency, TF over GST control)"
same,binding signal,ERG,"1.29 fold enrichment (6-mer frequency, TF over GST control)"
same,binding signal,ELF1,"1.28 fold enrichment (6-mer frequency, TF over GST control)"
same,binding signal,EHF,"1.3 fold enrichment (6-mer frequency, TF over GST control)"
same,binding signal,SPI1,"1.25 fold enrichment (6-mer frequency, TF over GST control)"
same,binding signal,SPIB,"1.23 fold enrichment (6-mer frequency, TF over GST control)"
same,binding signal,ELK3,"1.24 fold enrichment (6-mer frequency, TF over GST control)"
same,binding signal,FEV,"1.16 fold enrichment (6-mer frequency, TF over GST control)"
same,binding signal,ETV5,"1.18 fold enrichment (6-mer frequency, TF over GST control)"
same,binding signal,HSF1,"1.51 fold enrichment (6-mer frequency, TF over GST control)"
same,binding signal,SPIC,"1.24 fold enrichment (6-mer frequency, TF over GST control)"
same,binding signal,ELF4,"1.32 fold enrichment (6-mer frequency, TF over GST control)"
same,binding signal,ELK4,"1.4 fold enrichment (6-mer frequency, TF over GST control)"
same,binding signal,ETV2,"1.1 fold enrichment (6-mer frequency, TF over GST control)"
same,binding signal,ELF3,"1.27 fold enrichment (6-mer frequency, TF over GST control)"
same,binding signal,CRX,"2.1 fold enrichment (6-mer frequency, TF over GST control)"
same,binding signal,ETV1,"1.29 fold enrichment (6-mer frequency, TF over GST control)"
